Only some compounds are listed: those with a hit (about 4% of all), similar ones and a draw of the others.
NLRP3 yeast inh = blocks the NALP3 inflammasome reconstituted in yeast; Yeast reconstituted NLRP3/ASC/caspase-1, beta-gal luminescence, 24 h; inhibition, % at 10 µM; 0.39% of 330,000 active; AID 2825;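 active = inhibition of 50% or more; inactive = inhibition below 50%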
tim10-1 inh = inhibits growth of tim10-1 mutant yeast; inhibition, % at 20 µM; S. cerevisiae tim10-1 ts strain growth, BacTiter-Glo, 24 h; 2.2% of 330,000 active; AID 463190;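 active = inhibition of at least 40%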;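 also: mutant grown at 25 °C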
NALP1 yeast inh = blocks the NALP1 inflammasome reconstituted in yeast; S. cerevisiae NALP1/ASC/caspase-1 growth, X-gal OD620, 72 h; inhibition, % at 10 µM; 0.61% of 280,000 active; AID 2071; in the data active = inhibition mostly above about 24%, no sharp cut-off; inactive = mostly below about 32%
TIM10 inh = growth inhibitors of TIM10 yeast strain. S. cerevisiae TIM10 strain growth, BacTiter-Glo luminescence, 24 h. inhibition, % at 10 µM. 1.4% of 330,000 active. AID 463195;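 active = inhibition of 40% or more at the single tested concentration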;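 also: wild-type TIM10 isogenic control strain grown at permissive 25 °C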
tim23-1 inh = growth inhibitors of tim23-1 mutant yeast | S. cerevisiae tim23-1 growth, BacTiter-Glo luminescence, 24 h | inhibition, % at 20 µM | 1.3% of 330,000 active;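 active = growth inhibition of the mutant yeast at or above 50%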;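 also: temperature-sensitive mutant grown at 25 °C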
tim10-1 conf = confirmation of tim10-1 mutant yeast growth inhibitors. shares compounds with tim10-1 inh. S. cerevisiae tim10-1 ts strain growth, BacTiter-Glo, 24 h. inhibition, % at 20 µM. 56% of 7,400 active. AID 463213;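 active = inhibition of yeast growth at or above a set limit in either of two repeat tests at 20 µM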;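 also: tim10-1 mutant grown at permissive 25 °C to find synthetic lethal compounds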
Each line names hits and unclear results; the compound was inactive in the other large screens (follow-up assays come after a bar, where shown).

CNC(=S)N1N=C(c2cccs2)CC1c1ccc(F)cc1 (centres undefined)	tim10-1 inh 43 | tim10-1 conf inactive
COc1ccc(N2CC(C(=O)N3CCN(c4ccccc4OC)CC3)CC2=O)cc1 (centres undefined)	none
COc1ccc2c(c1OC)C(=O)N1N=C(c3ccc(-c4ccccc4)cc3)CC21 (centres undefined)	none
CCOC(=O)/C=C/C(=O)OCC(=O)Nc1ccc(C)cc1	tim10-1 inh 40.6 | tim10-1 conf 36.6
CCCN1CCN(C(=O)c2ccc(CS(=O)c3ccc(F)cc3)o2)CC1 (centres undefined)	none
COc1cc(C(=O)OC(C)CN2C(C)CCCC2C)cc(OC)c1OC (centres undefined)	none
CCOC(=O)C1=C(CC)Nc2ccccc2N=C1NC(=O)c1oc2ccccc2c1C	tim10-1 inh 43 | tim10-1 conf inactive
Cc1cccc(N2CCN(C(=O)c3ccc(CS(=O)Cc4ccc(Cl)cc4)o3)CC2)c1C (centres undefined)	tim10-1 inh 54.2 | tim10-1 conf inactive
CCCn1c(-c2cccs2)nc2ccccc21	tim10-1 inh 41.2 | tim10-1 conf inactive
COc1ccccc1/C=C1\SC(=S)N(NS(=O)(=O)c2ccc(C)cc2)C1=O	tim10-1 inh 44 | tim10-1 conf inactive
CCOc1ccccc1CN1CCNC(=O)C1CC(=O)NCc1nccn1CC (centres undefined)	none
Cc1ccccc1/C=C/C(=O)c1ccc([N+](=O)[O-])o1	tim10-1 inh 67.2 (no result: NALP1 yeast inh) | tim10-1 conf 71.2
c1coc(C2Nc3ccccc3C3OCCC23)c1 (centres undefined)	none
COc1ccc(CC(=O)OCC(=O)NC(=O)NC23CC4CC(CC(C4)C2)C3)cc1	tim10-1 inh 40 | tim10-1 conf inactive
N#Cc1cc(Oc2cccc3cccnc23)c(-n2nnc3ccccc32)cc1C#N	tim10-1 inh 48.0 | tim10-1 conf 33.2
Cc1cc(C)cc(NC(=O)CN2CCCN(S(=O)(=O)c3ccc(Br)s3)CC2)c1	tim10-1 inh 44.2 | tim10-1 conf inactive
Cc1nnc(-c2ccccc2)c(=O)n1/N=C/c1c(O)ccc2ccccc12	tim10-1 inh 49 | tim10-1 conf inactive
Cc1ccccc1OCCC(=O)OCC(=O)NCCc1ccccc1	none (no result: NALP1 yeast inh)
O=C(Nc1ccc(NC(=O)c2ccc3c(c2)OCCO3)cc1)c1ccccc1	none
CC(=O)c1ccc(N(CC(=O)NC2CCS(=O)(=O)C2)S(=O)(=O)c2ccc(Cl)cc2)cc1 (centres undefined)	none (no result: NALP1 yeast inh)
CC(CCc1ccccc1)NC(=O)COC(=O)c1ccc(S(C)(=O)=O)c([N+](=O)[O-])c1 (centres undefined)	tim10-1 inh 45.8 | tim10-1 conf inactive
COC(=O)c1ccc(NC(=O)CN2CCN(S(=O)(=O)c3ccc(Br)cc3)CC2)cc1	tim10-1 inh 46.0 | tim10-1 conf 36.0
Cc1ccc(-n2c(SCC(=O)OC(C)C)nnc2-c2ccccn2)cc1	tim10-1 inh 41.8 | tim10-1 conf 34.9
CCN(CC)C1CC(=O)N(c2cccc(Cl)c2)C1=O (centres undefined)	tim10-1 inh 45.0 | tim10-1 conf 56.3
COc1ccc(N2CCN(C(=O)NC34CC5CC(CC(C5)C3)C4)CC2)cc1	tim10-1 inh 48 | tim10-1 conf inactive
CC(C)c1ccc(NS(=O)(=O)c2ccc(-n3cccn3)cc2)cc1	tim10-1 inh 45.4 | tim10-1 conf inactive
O=C(Nc1ccc(S(=O)(=O)N2CCCC2)cc1)c1cccs1	none
O=C(Nc1ccc(OCC(F)(F)C(F)F)c(C(F)(F)F)c1)c1ccccc1	none (no result: NALP1 yeast inh)
CC12CC(c3ccccc3O1)N(C(=O)c1ccco1)C(=S)N2c1ccccc1 (centres undefined)	tim10-1 inh 42.4 | tim10-1 conf inactive
OC(COc1ccccc1)Cn1c2ccccc2c2ccccc21 (centres undefined)	tim10-1 inh 41.6 | tim10-1 conf 51.5
CSCC[C@H](N)C(=O)N1CCC(C(=O)N[C@@H](C)C(=O)NCc2ccc(F)cc2)CC1	none
Cc1ccc(-c2cc(N)nc(-c3ccccc3)c2)cc1	none
CCOc1ccc(NC(=O)CN2CCN(S(=O)(=O)c3ccc(Cl)cc3)CC2)cc1	tim10-1 inh 40.8 | tim10-1 conf inactive
CC(NC(=O)c1ccc(F)cc1)c1nc2ccccc2n1Cc1ccccc1F (centres undefined)	tim10-1 inh 42.4 | tim10-1 conf 29.4
CCC(Oc1ccccc1)C(=O)NCc1ccc(S(N)(=O)=O)cc1 (centres undefined)	none
O=S(=O)(NCCCN1CCOCC1)c1ccc(Cl)s1	none
CC(C)C(=O)NC(=S)N(Cc1ccccc1)Cc1ccccc1	tim10-1 inh 41.3 | tim10-1 conf inactive
CCCc1ncc(CN2CCCCC2C(=O)Nc2ccc(Oc3ccccc3)nc2)cn1 (centres undefined)	none
CC(=O)Nc1nc(-c2ccccc2)nc(-c2ccccc2OC(C)=O)n1	tim10-1 inh 48 | tim10-1 conf inactive
O=C1CC(N2CCN(S(=O)(=O)c3cccc(C(F)(F)F)c3)CC2)C(=O)N1Cc1ccccc1 (centres undefined)	none
COc1ccc(N2C(=O)CC(Sc3nc4ccccc4s3)C2=O)cc1 (centres undefined)	tim10-1 inh 41 | tim10-1 conf 33
O=C1c2cccc3c2[C@H](CCC3)CN1[C@@H]1CN2CCC1CC2	none (no result: NALP1 yeast inh)
COCCCNC(=O)c1cc(-c2cccnc2)nc2ccc(S(=O)(=O)N3CCCCCC3)cc12	none
O=S(=O)(/N=C(/Sc1ccccc1)c1ccccc1)c1ccccc1	tim10-1 inh 52 | tim10-1 conf 43
COc1ccc(CNCCC(c2ccc(OC)cc2)c2ccccc2OC)cc1 (centres undefined)	none
CC(=O)NC(=S)Nc1ccc([N+](=O)[O-])cc1C	none
O=C(NC(=S)NCc1ccc2c(c1)OCO2)c1ccccc1	tim10-1 inh 45 | tim10-1 conf inactive
O=C(c1ccc(-c2nnc(-c3ccccc3)o2)cc1)N1CCCCCC1	tim10-1 inh 44.9 | tim10-1 conf 33.2
CCOC(=O)c1[nH]c2ccc(OC)cc2c1NC(=O)c1ccc2c(c1)OCO2	none
CCOc1cccc(-c2cc(-c3n[nH]c(=S)n3CC)c3ccccc3n2)c1	tim10-1 inh 53.0 | tim10-1 conf inactive
CCN(CC(=O)Nc1ccccc1OC)C(=O)CN1C(=O)NC(C)(c2ccccc2)C1=O (centres undefined)	none (no result: NALP1 yeast inh)
CCOC(=O)N1CCN(C(=S)Nc2cc(S(=O)(=O)N3CCOCC3)ccc2Cl)CC1	none
CCCn1c(=O)c2ccccc2n2c(SCC(=O)c3ccccc3)nnc12	none
OC(COC(c1ccc(Cl)cc1)c1ccc(Cl)cc1)CN1CCc2ccccc2C1 (centres undefined)	tim10-1 inh 43.7 | tim10-1 conf inactive
CC1(C)CC(=O)C2=C(C1)N(c1cccnc1)C(N)=C(C#N)C2c1cccs1 (centres undefined)	tim10-1 inh 40 | tim10-1 conf 33
CCOC(=O)c1[nH]ncc1CN1CCN(Cc2ccccc2)C(CCO)C1 (centres undefined)	none
Cc1ccc2cc(CN(CC3CCCO3)C(=S)Nc3ccccc3)c(=O)[nH]c2c1 (centres undefined)	tim10-1 inh 44.2 | tim10-1 conf inactive
COc1ccc2nc(NC(=O)c3ccccc3O)sc2c1	none
O=C(COC(=O)c1c[nH]c2ccccc12)Nc1ccc([N+](=O)[O-])cc1	none (no result: NALP1 yeast inh)
O=C(CCl)Nc1cccc(S(=O)(=O)N2CCCCCC2)c1	tim10-1 inh 40.7 | tim10-1 conf 33.6
Cc1ccc(C2c3c(oc4ccccc4c3=O)C(=O)N2c2nnc(C(C)C)s2)o1 (centres undefined)	none (no result: NALP1 yeast inh)
COC(=O)C1=C(C)N(c2cccc(Cl)c2)C(=O)C1	tim10-1 inh 52 | tim10-1 conf 34

High-throughput results as filed in PubChem.
